The source made the active and inactive calls.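 How the source made its calls: active means inhibition of the reporter signal at or above 50%; inactive means inhibition below 50%.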

The assay is described as follows: inhibitors of poly I:C-induced TLR3 signaling, primary screen, cell-based, poly I:C stimulus, luciferase, 10K MLSCN set (AID 602277). Particulars: HEK293-TLR3 RL24 IRF3 luciferase reporter, at 10 µM, active compounds read high. (In general: A reporter such as luciferase makes a cellular process visible.)
With `Cc1onc(-c2c(Cl)cccc2Cl)c1C(=O)N1CCc2ccccc21`, the inhibition (in general, the change of the read-out against control, counted positive when it falls) was 23.2% (inactive).
For the compound `CN1CCN(C2=C(Cl)C(=O)N(c3cccc(Cl)c3)C2=O)CC1`, the inhibition is 13.1% (inactive).
The figure for `COc1ccc(CCNC(=O)c2ccncc2)cc1OC` is 19.9% (inactive); for `O=c1c2cc(Cl)ccc2[nH]c(=S)n1Cc1ccco1` it is 20.2% (inactive).
The result for `Nc1nc(SCc2nc3scc(-c4cccs4)c3c(=O)[nH]2)n[nH]1` reads 4.54% (inactive); that for `Cn1c(=O)c2c([nH]c(=O)n2C)n(C)c1=O`, 20.1% (inactive).
As for `COc1ccccc1CN1CC(C(=O)NCc2cccnc2)CC1=O` (stereo not given), the inhibition was 29.2% (inactive).
The result for `COc1ccc(-n2nnnc2SCC(=O)c2ccc(O)c(O)c2)cc1` reads 16.9% (inactive); that for `Cc1ccc2c(c1)N(CC(=O)Nc1ccc3c(c1)OCCO3)C(=O)CO2`, 99.4% (active); that for `Cc1nc2ccc(N3C(=O)CCC3=O)cc2[nH]1`, 15.6% (inactive).
The figure for `CCOC(=O)c1oc2ccccc2c1NC(=O)c1cccc(OC)c1OC` is -6.33% (inactive).
On to `CCC(C)NC(=O)c1ccccc1NC(=O)C(C)N(c1ccccc1)S(C)(=O)=O` (stereo not given), for which the inhibition was 28.8% (inactive).
The figure for `O=C(Nc1sc2c(c1C(=O)NCc1ccco1)CCCC2)c1ccc2c(c1)OCO2` is -179% (inactive); for `CCOC(=O)c1ccc(NS(=O)(=O)c2ccc3c(c2)CCCN3C(C)=O)cc1` it is 6.65% (inactive).
`CC12COC3(C(=O)Nc4ccc(Cl)cn4)CC1CCC32C` (stereo not given): the inhibition is 10.2% (inactive).
The figure for `CC1CCC2C(C1)c1sc(=O)[nH]c1SC2(C)C` (stereo not given) is 10.1% (inactive); for `Brc1ccc(-c2csc(/N=C/N3CCOCC3)n2)cc1` it is -171% (inactive); for `Cc1nnc(SCc2cn3ccsc3n2)n(N)c1=O` it is 31.6% (inactive).
For the compound `CCOc1ccc(-c2nnc(N)s2)cc1`, the inhibition was -78.8% (inactive).
The figure for `C=CCn1c(=O)c(C(=O)Nc2ccccc2C(=O)OCC)c(O)c2ccccc21` is 14.7% (inactive); for `C=CCn1c(COc2ccccc2)nnc1SCC(=O)C(C)(C)C` it is 22.7% (inactive).
For `O=C(c1ccco1)N1CCN(C(=O)c2cc3c(s2)-c2ccccc2OC3)CC1`, the inhibition is -25.8% (inactive).
The result for `O=C(NCc1cccs1)C1CCCN(c2ncccn2)C1` (stereo not given) reads 9.11% (inactive).
The figure for `Cc1cc(C)c2[nH]c(=O)c(C(c3nnnn3Cc3ccc4c(c3)OCO4)N3CCC(C)CC3)cc2c1` (stereo not given) is 18.2% (inactive).
Take `COc1cccc(-c2nc(CS(=O)(=O)CC(=O)Nc3cc(C)ccc3C)c(C)o2)c1`: the inhibition was 27.7% (inactive).
Take `Cc1ccc(C2=Nc3ccccc3NC(C)(c3ccc(C)o3)C2)o1` (stereo not given): the inhibition was -67.9% (inactive).
As to `CCOC(=O)c1ccc(N=c2sc(C(=O)OC)cc(=O)n2Cc2ccco2)cc1`, the inhibition is 77.4% (active).
As for `COc1ccc2c(c1)C(C)=CC(C)(C)N2C(=O)CSc1nnc(-c2ccc(C)cc2)o1`, the inhibition was 17.4% (inactive).
For `CC(C)C1N=C2c3ccccc3N=C(SCc3cc(=O)n4ccccc4n3)N2C1=O` (stereo not given), the inhibition was -22.1% (inactive).
The figure for `CCCCN(CCCC)CCn1cnc2c([nH]c3ccc(OC)cc32)c1=O` is 30.7% (inactive); for `CC1CC(=O)c2cnc(NCC3CCCO3)nc2C1` (stereo not given) it is -1.06% (inactive).
The result for `CCC(CO)Nc1ncnc2c1cnn2-c1ccc(Cl)cc1` (stereo not given) reads -14% (inactive); that for `CC(C)CCNC(=O)C(C)N(Cc1ccc(F)cc1)C(=O)c1ccc(CN2CCCCC2)o1` (stereo not given), 14% (inactive); that for `O=C(OC1CCOC1=O)c1ccc(S(=O)(=O)N2CCCCCC2)cc1` (stereo not given), 14.9% (inactive).
The result for `COC(=O)C1C(=O)c2c([nH]c(C(=O)OCCOC(C)C)c2C)CC1C` (stereo not given) reads -43.7% (inactive); that for `CC(=O)c1cc(-c2ccc(F)cc2)n(CCC(=O)Nc2cc(C)[nH]n2)c1C`, 25.9% (inactive); that for `CCCn1c(=O)c2ccccc2n2c(SCCOc3ccccc3F)nnc12`, -3.55% (inactive).
With `O=C1c2ccccc2C(Nc2ccc(F)c(Cl)c2)N1Cc1ccco1` (stereo not given), the inhibition was 26.8% (inactive).
The result for `COCCn1c(COc2ccc(Cl)cc2)nnc1SCC(N)=O` reads 25.2% (inactive); that for `CCOC(=O)N1CCN(S(=O)(=O)c2ccc(F)c(C(=O)Nc3cc(C)cc(C)c3)c2)CC1`, 14.3% (inactive).

For the origin of these results see PubChem BioAssay.
